Screening data (PubChem BioAssay)
A549 tox = A549 cytotoxicity, counter-screen for Nrf2 inhibitors; A549 ARE-Fluc cells, CellTiter-Fluor viability, 18-24 h; Potency, µM (titrated, usually from 46 µM), usual class: inhibitors; 390,000 tested, 0.16% active
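Cytotoxicity counterscreen: CellTiter-Fluor fluorescence was measured in A549 ARE_Fluc cells after 18-24 h of compound exposure in a concentration series. The subsequent BugLite luminescent read reports ARE-luciferase activity.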
TrxR1 substrate = is turned over as a substrate by rat TrxR1; O89049; purified TrxR1 substrate turnover, NADPH consumption readout; Potency, µM (titrated, usually from 114 µM); 390,000 tested, 0.01% active; further: nearly all actives have a fitted effect of over 50% in size
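Rat TrxR1, dispensed at 90 nM, was prereduced with 400 uM NADPH (final) for 5 min at ~22 deg C, then incubated with compound 15 min before 400 uM selenite. A first-read NADPH fluorescence drop versus no-compound background flagged substrates.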
Nrf2 activator = activators of Nrf2 (ARE) signaling; AREc32 ARE-luciferase reporter (MCF7-derived line), luminescence, 24 h; Potency, µM (doses to about 46.1 µM), most hits filed as activators; 410,000 tested, 0.31% active; AID 624171; further: nearly all actives have a fitted effect of over 65% in size
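AREc32 cells carrying an ARE-driven firefly luciferase reporter were seeded at 1000 cells/well in OPTI-MEM with 5% FBS, then exposed to compound for 24 hr at 37 deg C. Luminescence was read with Steady-Glo after 30 min at RT.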
GALK inhibitor = galactokinase (human) inhibition | Potency, µM (doses to about 57.5 µM), most hits filed as inhibitors | 270,000 tested, 0.007% active | Purified GALK, Kinase-Glo residual ATP luminescence
Target sequence (P51570 whole entry, looked up): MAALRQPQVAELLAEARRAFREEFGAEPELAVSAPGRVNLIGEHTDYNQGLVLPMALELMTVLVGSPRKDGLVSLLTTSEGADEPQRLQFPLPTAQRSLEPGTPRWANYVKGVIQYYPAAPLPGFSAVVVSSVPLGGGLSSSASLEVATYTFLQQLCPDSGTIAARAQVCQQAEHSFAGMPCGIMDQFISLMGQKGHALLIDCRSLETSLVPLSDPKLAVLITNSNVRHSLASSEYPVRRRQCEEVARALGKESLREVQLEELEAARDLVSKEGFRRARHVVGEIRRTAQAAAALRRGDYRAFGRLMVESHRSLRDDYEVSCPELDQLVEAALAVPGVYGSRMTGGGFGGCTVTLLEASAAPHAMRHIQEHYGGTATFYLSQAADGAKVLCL
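GALK at 5 nM final was combined with compound, 35 uM ATP and 100 uM galactose in HEPES pH8.0 with MgCl2 and DTT. The reaction ran one hour at room temperature before luminescent ATP detection.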
Nrf2 block = blocks Nrf2 signaling | Potency, µM (titrated, usually from 46 µM), actives largely listed as inhibitors | A549 ARE-Fluc reporter, luciferase luminescence, 18-24 h | 360,000 tested, 2.1% active | AID 504444; further: nearly all actives have a fitted effect of over 60% in size
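Two sequential reads on A549 ARE_Fluc cells exposed to compound for 18-24 h: a CellTiter-Fluor fluorescence read for viability, then a luciferase luminescence read for Nrf2/ARE activity.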
TrxR1 inh-1 = blocks rat thioredoxin reductase 1; 390,000 tested, 1% active; Potency, µM (highest dose often 114 µM), hits mostly inhibitors; O89049; recombinant rTrxR1, NADPH fluorescence consumption, selenite substrate; further: nearly all actives have a fitted effect of over 65% in size
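Rat TrxR1 (90 nM in the dispensed reagent) was pre-reduced with 400 uM NADPH for 5 min at room temperature, then incubated with compound for 15 min. After 400 uM selenite was added, NADPH fluorescence (Ex 340/Em 450 nm) was followed for 8 min.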
TRb SRC2 Alpha = TRb-SRC2 (human) interaction inhibition; Potency, µM; shares compounds with TrxR1 inh-1; AID 2444; AlphaScreen TRb LBD-SRC2 peptide binding, luminescence; 30 tested, 50% active; calls by dose curve
HepG2 tox = HepG2 cytotoxicity, 72 h ATP readout | 40 tested, 50% active | shares compounds with TrxR1 inh-1 | AID 2447 | Potency, µM | HepG2 viability, ATP luminescence (CellTiter-Glo), 72 h; calls by dose curve
AR-SRC2 inh = disrupts human androgen receptor binding to SRC2 peptide; calls only; 25 tested, under 10 active; AID 2448; shares compounds with TrxR1 inh-1; AR-LBD Tx-SRC2-3 fluorescence polarization, 3 h; call rule not given here
PPARg-DRIP2 inh = PPARg-DRIP2 (human) interaction inhibition, selectivity; shares compounds with TrxR1 inh-1; PPARg LBD / Texas Red DRIP-2 peptide, fluorescence polarization, 3 h; Potency, µM; 25 tested, under 10 active; AID 2449; calls by dose curve
VDR SRC2 FP = selectivity of TRb-SRC2 inhibitors: human vitamin D receptor-SRC2 inhibition | shares compounds with TrxR1 inh-1 | VDR LBD/SRC2-3 peptide, fluorescence polarization, 3 h | Potency, µM | 25 tested, under 10 active | AID 2455; calls by dose curve
TRb-SRC2 FP Fluo = disrupts human TRb binding to fluorescein-SRC2 peptide | shares compounds with TrxR1 inh-1 | TRb LBD / fluorescein-SRC2 peptide, fluorescence polarization | Potency, µM | 20 tested, under 10 active | AID 2487; call rule not given here
GR inh = glutathione reductase inhibition, TrxR1 selectivity check; activity change, negative = inhibition, % at 57.1 µM; shares compounds with TrxR1 inh-1; purified GR, DTNB reduction absorbance 405 nm kinetic; 55 tested, under 10 active
TrxR1 inh-2 = rat TrxR1 inhibition, primary screen retest; shares compounds with TrxR1 inh-1; recombinant TrxR1, NADPH fluorescence consumption, selenite substrate; Potency, µM, most hits filed as inhibitors; 55 tested, 50% active
TrxR1 insulin MOA = inhibits TrxR1-driven insulin reduction; AID 652037; Potency, µM; 55 tested, 20% active; shares compounds with TrxR1 inh-1; TrxR1 Trx-coupled insulin reduction, NADPH absorbance 340 nm;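 active means compounds with a measured potency under 100 micromolar; inconclusive means filed, but no rule given; inactive means potency at or above that, or unmeasurable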
TrxR1 inh-3 = inhibitors of rat thioredoxin reductase 1, DTNB reduction; AID 652256; Potency, µM; shares compounds with TrxR1 inh-1; purified TrxR1, DTNB reduction, A412; 55 tested, 90% active;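 active means a half-inhibiting concentration could be measured and was below 100 µM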
Numbers stand for hits; i = inactive; ? = inconclusive; nt = no result shown; [ ] = another dose, or the depositor's remark. Sampled rows, rich in hits. Any-hit rate of the full collection: about 3%. Unless noted, the call rests on the fitted dose curve; in most records, active means well fitted curve in the direction sought with a large enough effect; inconclusive means small, poorly fitted or top-dose-only effect, or another doubt; inactive means no such curve, though single readings can be large; an effect the other way counts as inactive or inconclusive.

SMILES	A549 tox	TrxR1 substrate	Nrf2 activator	GALK inhibitor	Nrf2 block	TrxR1 inh-1	TRb SRC2 Alpha	HepG2 tox	AR-SRC2 inh	PPARg-DRIP2 inh	VDR SRC2 FP	TRb-SRC2 FP Fluo	TrxR1 insulin MOA	TrxR1 inh-3	others
CC(=O)c1cccc(NC(=O)COC(=O)c2ccc(S(C)(=O)=O)c([N+](=O)[O-])c2)c1	i	i	i	i	i	1.58µM	86.8µM	?	i	i	59.7µM	?	nt	nt
CN(Cc1ccc(F)cc1)C(=O)c1cccc(S(=O)(=O)N2CCN(Cc3ccccc3)CC2)c1	i	i	i	nt	?	i	nt	nt	nt	nt	nt	nt	nt	nt
C/C=C\C=C\C(=O)Nc1cccc(C2=NOC3(C2)C[C@@H](C(N)=O)N(C(=O)C(c2ccccc2)c2ccccc2)C3)c1 (some centres not stated)	i	i	i	i	i	12.6µM	nt	nt	nt	nt	nt	nt	i	i
CCOc1ccc(CNC(=O)CCn2c(=O)c3cccn3c3cccnc32)cc1	i	i	i	nt	i	i	nt	nt	nt	nt	nt	nt	nt	nt
COc1ccc(Br)cc1C1NC(c2ccc3c(c2)OCO3)=CC(c2ccccc2O)N1 (configuration not stated)	i	i[0.0914 µM]	nt	nt	?	i	nt	nt	nt	nt	nt	nt	nt	nt
CC(=O)c1cccc(NC(=O)C(C)OC(=O)c2ccc(S(C)(=O)=O)c([N+](=O)[O-])c2)c1 (configuration not stated)	i	i	nt	nt	i	7.08µM	39.9µM	?	i	?	?	61.9µM	nt	nt
CCOC(=O)C1CCN(C(=O)Cn2ncc3c4ccccc4n(Cc4ccccc4F)c3c2=O)CC1	i	i	i	nt	i	i	nt	nt	nt	nt	nt	nt	nt	nt
CC(=O)N1c2ccccc2C(=O)C1N1CCN(c2cc(Cl)ccc2C)CC1 (configuration not stated)	i	i	i	nt	i	i	nt	nt	nt	nt	nt	nt	nt	nt
CS(=O)(=O)c1ccc(C(=O)OCC(=O)Nc2ccc(OC(F)(F)F)cc2)cc1[N+](=O)[O-]	i	i	nt	nt	i	3.55µM	16.7µM	i	i	i	i	i	nt	nt
COc1cc(CN2CCCCC2C(=O)Nc2ccc(Oc3ccccc3)nc2)ccc1O (configuration not stated)	i	i	i	i	?	12.6µM	nt	nt	nt	nt	nt	nt	i	0.14µM	GR inh=i;TrxR1 inh-2=?
COc1cc(/C=C2/C(=O)NN(c3cccc(F)c3)C2=O)ccc1OC(=O)c1ccco1	i	i	i	i	i	28.2µM	nt	nt	nt	nt	nt	nt	i	6.81µM	GR inh=i;TrxR1 inh-2=?
